Measurements as given in PubChem BioAssay.
Active and inactive are the calls of the source.

Assays:
[1] = binders of probe aFSTL3 on microarray, primary screen, stem cell growth factor project, biochemical, small-molecule microarray, fluorescence 635/667 (AID 1064); settings: higher = more signal;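 further: measures binding of the biotinylated anti-FSTL3 antibody to printed compounds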
[2] = binders from COS7 lysate, DM2A8 probe, primary screen, torsin A project, cell lysate, small-molecule microarray, fluorescence 635/667 (AID 1065); settings: higher = more signal, COS7 lysate expressing mutant human TOR1A
[3] = binders of probe aFGF2 on microarray, primary screen, stem cell growth factor project, biochemical, small-molecule microarray, fluorescence 635/667 (AID 1067); settings: higher = more signal;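 further: measures binding of biotinylated aFGF2 protein to printed compounds on slides; z-score merges feature fluorescence and signal-to-noise across triplicate slides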
[4] = binders of probe aFGF10 on microarray, primary screen, stem cell growth factor project, biochemical, small-molecule microarray, fluorescence 635/667 (AID 1071); settings: higher = more signal;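 further: score merges 667 nm spot intensity and signal to noise from triplicate slides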
[5] = target: Neurogenic locus notch homolog protein 2 (Homo sapiens) (UniProt Q04721); test: Notch2 binders on small-molecule microarrays, primary screen, biochemical, small-molecule microarray, 635 nm fluorescence, stem cell growth factors (AID 1073); settings: Notch2 binding, higher = more signal
Neurogenic locus notch homolog protein 2 (Homo sapiens), sequence (Q04721 whole entry, looked up, canonical isoform): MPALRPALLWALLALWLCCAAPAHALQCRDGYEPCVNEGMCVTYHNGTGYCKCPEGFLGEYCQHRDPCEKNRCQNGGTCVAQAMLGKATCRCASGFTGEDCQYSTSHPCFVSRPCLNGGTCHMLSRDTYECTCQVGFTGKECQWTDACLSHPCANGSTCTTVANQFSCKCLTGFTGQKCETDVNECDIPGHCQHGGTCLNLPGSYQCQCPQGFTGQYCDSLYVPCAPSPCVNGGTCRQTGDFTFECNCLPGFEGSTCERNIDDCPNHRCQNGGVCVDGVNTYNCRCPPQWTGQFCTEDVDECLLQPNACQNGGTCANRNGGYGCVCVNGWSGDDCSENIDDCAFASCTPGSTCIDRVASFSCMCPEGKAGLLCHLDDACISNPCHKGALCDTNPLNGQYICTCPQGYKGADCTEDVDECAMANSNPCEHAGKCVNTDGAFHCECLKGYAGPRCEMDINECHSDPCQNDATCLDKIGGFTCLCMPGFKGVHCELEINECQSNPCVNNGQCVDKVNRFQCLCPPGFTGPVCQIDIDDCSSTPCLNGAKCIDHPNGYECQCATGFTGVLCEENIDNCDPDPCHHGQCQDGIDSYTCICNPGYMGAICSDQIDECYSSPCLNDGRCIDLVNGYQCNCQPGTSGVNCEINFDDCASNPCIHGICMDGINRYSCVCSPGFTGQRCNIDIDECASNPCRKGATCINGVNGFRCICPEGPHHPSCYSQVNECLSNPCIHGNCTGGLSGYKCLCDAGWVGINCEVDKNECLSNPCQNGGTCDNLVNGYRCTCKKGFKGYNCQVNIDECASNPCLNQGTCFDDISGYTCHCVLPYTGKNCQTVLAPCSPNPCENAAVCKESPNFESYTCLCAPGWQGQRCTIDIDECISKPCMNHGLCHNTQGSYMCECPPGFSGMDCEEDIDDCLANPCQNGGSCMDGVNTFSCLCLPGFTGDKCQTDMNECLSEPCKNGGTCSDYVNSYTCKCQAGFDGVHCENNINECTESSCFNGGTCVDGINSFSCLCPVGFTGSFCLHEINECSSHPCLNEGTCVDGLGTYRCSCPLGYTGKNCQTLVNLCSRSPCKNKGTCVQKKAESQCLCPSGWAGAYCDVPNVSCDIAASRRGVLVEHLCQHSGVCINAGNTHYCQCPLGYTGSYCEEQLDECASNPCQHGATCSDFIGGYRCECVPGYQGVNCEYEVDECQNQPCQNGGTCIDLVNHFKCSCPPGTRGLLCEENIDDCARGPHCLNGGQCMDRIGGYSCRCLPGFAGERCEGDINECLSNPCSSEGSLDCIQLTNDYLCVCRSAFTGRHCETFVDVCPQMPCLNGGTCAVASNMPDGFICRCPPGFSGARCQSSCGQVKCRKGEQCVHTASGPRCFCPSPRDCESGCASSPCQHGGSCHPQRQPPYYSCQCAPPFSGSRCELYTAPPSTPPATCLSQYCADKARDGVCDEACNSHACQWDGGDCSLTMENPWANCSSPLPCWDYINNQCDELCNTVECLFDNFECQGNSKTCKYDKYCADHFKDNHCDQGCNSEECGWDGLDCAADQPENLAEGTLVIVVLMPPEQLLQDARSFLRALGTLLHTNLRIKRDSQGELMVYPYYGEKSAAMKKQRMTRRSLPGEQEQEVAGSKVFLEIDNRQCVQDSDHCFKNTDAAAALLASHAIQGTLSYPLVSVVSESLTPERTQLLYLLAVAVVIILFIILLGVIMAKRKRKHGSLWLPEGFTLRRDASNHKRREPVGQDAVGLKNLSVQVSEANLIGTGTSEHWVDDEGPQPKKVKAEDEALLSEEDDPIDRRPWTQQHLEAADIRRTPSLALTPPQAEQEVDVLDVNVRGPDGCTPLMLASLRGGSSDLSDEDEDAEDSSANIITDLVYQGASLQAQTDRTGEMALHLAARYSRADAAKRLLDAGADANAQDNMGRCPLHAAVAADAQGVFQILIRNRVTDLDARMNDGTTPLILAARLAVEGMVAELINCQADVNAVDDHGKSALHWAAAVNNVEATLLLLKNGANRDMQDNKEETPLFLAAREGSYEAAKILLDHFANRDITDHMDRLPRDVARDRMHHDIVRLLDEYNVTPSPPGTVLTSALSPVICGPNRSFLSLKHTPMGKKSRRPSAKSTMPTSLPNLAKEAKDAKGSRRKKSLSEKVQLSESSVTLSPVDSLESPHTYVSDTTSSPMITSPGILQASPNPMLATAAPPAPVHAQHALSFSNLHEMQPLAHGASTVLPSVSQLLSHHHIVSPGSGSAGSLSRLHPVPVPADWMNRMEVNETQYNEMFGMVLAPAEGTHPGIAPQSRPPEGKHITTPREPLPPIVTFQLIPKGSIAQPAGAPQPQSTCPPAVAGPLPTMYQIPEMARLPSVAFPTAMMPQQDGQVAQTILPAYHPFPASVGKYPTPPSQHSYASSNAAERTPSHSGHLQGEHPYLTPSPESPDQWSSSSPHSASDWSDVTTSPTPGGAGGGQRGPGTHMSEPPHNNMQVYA

[6] = target: Pro-neuregulin-1, membrane-bound isoform (Homo sapiens) (UniProt Q02297); test: NRG1 binders on small-molecule microarrays, primary screen, psychiatric disease protein project, biochemical, small-molecule microarray, fluorescence 635/667 (AID 1075); settings: NRG1 binding, 635 nm fluorescence, higher = more signal;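 further: score combines 667 nm spot fluorescence with signal to noise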
Pro-neuregulin-1, membrane-bound isoform (Homo sapiens), sequence (Q02297 whole entry, looked up, the tested form may be a part, canonical isoform): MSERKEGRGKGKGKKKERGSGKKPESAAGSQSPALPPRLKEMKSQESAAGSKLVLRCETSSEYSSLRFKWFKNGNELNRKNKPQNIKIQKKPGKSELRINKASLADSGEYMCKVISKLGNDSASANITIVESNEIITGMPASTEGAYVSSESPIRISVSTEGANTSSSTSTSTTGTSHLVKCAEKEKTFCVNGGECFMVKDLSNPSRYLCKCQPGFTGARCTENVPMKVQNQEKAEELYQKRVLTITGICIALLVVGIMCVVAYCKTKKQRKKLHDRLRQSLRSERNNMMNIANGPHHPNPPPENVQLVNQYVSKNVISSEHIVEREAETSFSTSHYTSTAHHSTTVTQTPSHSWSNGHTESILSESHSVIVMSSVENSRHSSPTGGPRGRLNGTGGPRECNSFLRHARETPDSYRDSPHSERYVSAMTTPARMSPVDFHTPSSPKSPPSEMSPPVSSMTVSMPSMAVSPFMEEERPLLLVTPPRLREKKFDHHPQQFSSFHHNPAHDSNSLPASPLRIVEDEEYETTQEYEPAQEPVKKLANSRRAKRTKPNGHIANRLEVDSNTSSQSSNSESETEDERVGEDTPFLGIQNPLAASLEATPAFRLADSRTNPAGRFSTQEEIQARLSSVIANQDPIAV

[7] = tested on: Neuregulin-1 EGF-like domain; test: binders of neuregulin-1 EGF-like domain, primary screen, biochemical, small-molecule microarray, 635 nm fluorescence (AID 1081); settings: small-molecule microarray binding, higher = more signal;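 further: binding of the protein to compounds printed on small-molecule microarray slides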
[8] = FRG1 promoter luciferase signal modulators, primary screen, FRG1 inhibition for FSHD, cell-based, C2C12 myotubes, firefly/Renilla luciferase, luminescence (AID 1084); settings: higher = more signal, called active from +8 up or from −8 down
[9] = binders of probe aFST on microarray, primary screen, stem cell growth factor project, biochemical, small-molecule microarray, fluorescence 635/667 (AID 1086); settings: higher = more signal;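 further: score merges 667 nm fluorescence with signal-to-noise of each printed compound spot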
[10] = binders of probe aHhip on microarray, primary screen, stem cell growth factor project, biochemical, small-molecule microarray, fluorescence 635/667 (AID 1087); settings: higher = more signal;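 further: score merges spot fluorescence at 667nm with spot signal to noise ratio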
[11] = tested on: PRMT1 (protein arginine N-methyltransferase 1); test: PRMT1 binders on small-molecule microarrays, primary screen, biochemical, small-molecule microarray, 635 nm fluorescence (AID 1088); settings: small-molecule microarray binding, higher = more signal;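 further: binding of Prmt1 protein to compounds spotted on small-molecule microarray slides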
[12] = yeast growth modulation, basal conditions, primary screen, YJM789 clinical isolate, OD600, 24 h (AID 1089);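 further: growth of clinical yeast isolate S. cerevisiae YJM 789 seeded 1000 cells per well; test concentration not given here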; settings: S. cerevisiae YJM789 growth, higher = more signal, called active from +8 up or from −8 down
[13] = fission yeast growth modulation, primary screen, strain 972, OD600, 24 h, no modulator (AID 1090);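 further: basal condition with compound alone and no growth modifier present; test concentration not given here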; settings: S. pombe 972 growth, higher = more signal, called active from +8 up or from −8 down
[14] = S. cerevisiae growth modulation with rapamycin, primary screen, strain BY4716, OD600, 96 h (AID 1091); settings: higher = more signal, called active from +8 up or from −8 down; further: test concentration not given here
[15] = target: Torsin-1A-interacting protein 2 (Homo sapiens) (UniProt Q8NFQ8); test: LULL1 binders on small-molecule microarray, primary screen, cell lysate, human LULL1 lysate, 635/667 nm fluorescence (AID 1092); settings: hLULL1 lysate binding, 635 nm fluorescence, higher = more signal;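 further: probe is lysate of COS7 cells overexpressing human LULL1; score merges per-feature 667 nm fluorescence with signal-to-noise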
Torsin-1A-interacting protein 2 (Homo sapiens), sequence (Q8NFQ8 whole entry, looked up): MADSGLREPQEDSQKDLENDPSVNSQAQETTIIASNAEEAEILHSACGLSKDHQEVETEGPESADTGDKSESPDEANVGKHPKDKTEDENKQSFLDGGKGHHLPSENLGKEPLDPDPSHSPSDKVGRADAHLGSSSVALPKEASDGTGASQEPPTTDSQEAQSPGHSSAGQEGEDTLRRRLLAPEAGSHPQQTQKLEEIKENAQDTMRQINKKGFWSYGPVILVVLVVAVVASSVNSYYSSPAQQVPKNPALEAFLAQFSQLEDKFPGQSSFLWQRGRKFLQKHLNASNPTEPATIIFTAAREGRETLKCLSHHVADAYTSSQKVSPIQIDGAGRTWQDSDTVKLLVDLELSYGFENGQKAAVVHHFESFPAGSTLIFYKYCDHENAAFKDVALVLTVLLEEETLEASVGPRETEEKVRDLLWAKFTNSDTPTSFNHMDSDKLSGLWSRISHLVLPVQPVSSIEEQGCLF

[16] = E. coli growth modulation, two-sided OD650, primary screen, E. coli filamentation project, strain DRC41, 24 h (AID 1093); settings: OD650, 24 h, higher = more signal, called active from +8 up or from −8 down;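 further: MC1000 strain lacking acrAB efflux and sulA so SOS filamentation is blocked; test concentration not given here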
[17] = small-molecule microarray binders of probe aLefty2, primary screen, biochemical, biotinylated probe, 635/667 nm fluorescence (AID 1094); settings: higher = more signal;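 further: score merges spot fluorescence near 667 nm with spot signal-to-noise ratio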
[18] = tested on: Noggin (protein binding on small-molecule microarray); test: Noggin binders on small-molecule microarray, primary screen, biochemical, 635/667 nm fluorescence (AID 1095); settings: 635 nm fluorescence, higher = more signal;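 further: score merges 667 nm feature fluorescence with signal to noise over triplicate slides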
[19] = target: Neurogenic locus notch homolog protein 3 (Homo sapiens) (UniProt Q9UM47); test: NOTCH3 binders on small-molecule microarray, primary screen, biochemical, 635/667 nm fluorescence (AID 1096); settings: NOTCH3 binding, 635 nm fluorescence, higher = more signal
[20] = small-molecule microarray binders of probe aEGFR, primary screen, biochemical, biotinylated probe, 635/667 nm fluorescence (AID 1097); settings: higher = more signal;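 further: probe is a biotinylated anti-EGFR antibody binding compounds printed on slides; score combines fluorescence near 667 nm and signal to noise of each spot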

Row | SMILES | composite z-score [1] | composite z-score [2] | composite z-score [3] | composite z-score [4] | composite z-score [5] | composite z-score [6] | composite z-score [7] | z-score [8] | composite z-score [9] | composite z-score [10] | composite z-score [11] | z-score [12] | z-score [13] | z-score [14] | composite z-score [15] | z-score [16] | composite z-score [17] | composite z-score [18] | composite z-score [19] | composite z-score [20]
1 | COCCCNC(=O)[C@@]1(Sc2ccc(C)cc2)CC(=O)N(Cc2ccccc2)[C@@H]1c1ccc(CO)cc1I | 0.438 | 0.258 | 0.193 | -0.134 | -0.895 | 1.38 | -0.118 | -0.646 (inactive) | 0.458 | 0.0327 | 0.785 | -1.69 (inactive) | -2.82 (inactive) | 0.999 (inactive) | 0.936 | 0.248 (inactive) | 0.556 | -1.53 | -1 | 0.0097
2 | CO[C@H]1O[C@H](CO)[C@@H](OC(=O)Nc2ccc(C#N)cc2)[C@H](OC(=O)c2cc3ccccc3[nH]2)[C@H]1OC(=O)c1cc2ccccc2[nH]1 | 0.0407 | 1.3 | 0.062 | 1.16 | 1.04 | 1.75 | 1.24 | -1.79 (inactive) | 0.462 | -0.0645 | 1.3 | -2.49 (inactive) | -1.17 (inactive) | 0.507 (inactive) | 1.77 | 3.01 (inactive) | 0.0261 | 1.02 | 0.695 | -0.0238
3 | CC(CCN1CCc2nc(-c3ccccc3)c(-c3ccccc3)cc2C1)=NOC[C@@H](C)[C@H](OCc1ccccc1)C(C)C | -0.0574 | -1.01 | -0.172 | -0.756 | -1.63 | 0.0189 | -0.0462 | 0.764 (inactive) | -0.32 | -0.206 | -0.299 | -0.511 (inactive) | -1.17 (inactive) | -3.43 (inactive) | 0.628 | -0.518 (inactive) | -0.195 | -0.179 | -2.07 | -0.25
4 | O=C1NC(=O)C2C1C=CC(C(O)Cc1ccccc1)N2Nc1ccccn1 (stereo not given) | -0.368 | 0.0052 | -0.0154 | 0.477 | 1.14 | 1.79 | 0.934 | -0.518 (inactive) | 0.494 | -0.0618 | 0.185 | -0.47 (inactive) | 1.21 (inactive) | -1.22 (inactive) | 2.31 | 0.297 (inactive) | 0.101 | 0.0356 | 0.504 | 0.0026
5 | COC(=O)[C@@]1(Cc2ccccc2)[C@H]2c3cc(C(=O)N4CCCC4)n(Cc4ccccn4)c3C[C@H]2CN1C(=O)c1ccccc1 | 0.731 | 0.415 | 0.589 | 1.14 | 1.52 | 2.18 | 1.35 | 2.5 (inactive) | 1.65 | 0.257 | 1.57 | 0.263 (inactive) | 0.296 (inactive) | 0.513 (inactive) | 4 | -0.301 (inactive) | 0.614 | 0.856 | 1.14 | 0.211
6 | CC(C)=CCCC(C)=CCON=C1[C@H]2CCn3c(=O)n(Cc4cc5c(cc4Cl)OCO5)c(=O)n3[C@H]2[C@H](O)[C@@H]2O[C@H]12 | -0.405 | 1.2 | -0.0481 | 0.262 | 0.405 | 0.0535 | 0.177 | 0.752 (inactive) | 0.661 | -0.328 | -0.477 | 0.175 (inactive) | -0.105 (inactive) | 0.545 (inactive) | -0.658 | -0.996 (inactive) | 0.0392 | 0.482 | 0.554 | 0.112
7 | CCc1cc2c(nc1CC)CCN(CCC(C)=NO[C@@H](C)c1cc(-c3c(C)cc(C)cc3C)no1)C2 | -0.291 | 0.0396 | -0.126 | -0.298 | -0.89 | 0.191 | -0.0858 | -1.01 (inactive) | -0.119 | 0.0187 | 0.608 | -0.889 (inactive) | -6.86 (inactive) | -1.26 (inactive) | 0.468 | -0.0254 (inactive) | -0.0765 | 0.343 | -1.5 | -0.172
8 | CCCCCN1CC=CC23O[C@@H]4C=CCOC(=O)[C@@H]4[C@H]2C(=O)N(C(CO)C(C)C)[C@@H]3C1=O (stereo not given in full) | 0.232 | -1.58 | -0.141 | -0.495 | -1.15 | -0.694 | 0.657 | -0.0073 (inactive) | -0.357 | -0.15 | -0.266 | 0.403 (inactive) | 0.195 (inactive) | 0.972 (inactive) | -1.52 | 0.869 (inactive) | -0.166 | -0.433 | 0.247 | -0.234
9 | O=C1[C@H]2[C@H]3[C@H](O)[C@H](O)CC(=NOCc4ccccc4)[C@@H]3CC[C@H]2C(=O)N1C1CCCCC1 | -0.116 | 0.487 | -0.098 | 0.292 | 0.0141 | 1.1 | 0.564 | 0.32 (inactive) | 0.0422 | 0.0024 | 1.1 | 0.704 (inactive) | -3.36 (inactive) | 0.485 (inactive) | 1.32 | 0.0212 (inactive) | -0.166 | -0.129 | 0.287 | -0.13
10 | CC(C)CON=C1C[C@@H](O)[C@@H](O)[C@@H]2[C@@H]3C(=O)N(Cc4ccccc4)C(=O)[C@@H]3CC[C@@H]12 | -0.404 | 0.129 | -0.141 | 0.256 | 0.455 | -0.344 | 0.211 | 0.166 (inactive) | -0.313 | -0.199 | 0.517 | -0.443 (inactive) | -0.264 (inactive) | -0.682 (inactive) | 0.434 | 0.354 (inactive) | -0.099 | 0.484 | 0.59 | -0.0679
